RXFP1 ag: qHTS Assay for Agonists of the Relaxin Receptor RXFP1. Relaxin receptor 1 (Homo sapiens), Q9HBX9. HEK293T-RXFP1 cAMP TR-FRET, 30 min; response scale: percent of porcine relaxin response, buffer zero. Potency, µM (doses to about 57.5 µM), without a hit: at the highest dose activation, usual class: activators. 370,000 tested, 0.3% active; active = well fitted activation curve with a large enough effect; inconclusive = small, poorly fitted or top-dose-only effect; note: potency is the fitted concentration of half-maximal effect; % is set by controls: 0 for no effect and ±100 for the full control effect; nearly all actives have a fitted effect of over 60% in size
Target sequence (Q9HBX9 whole entry, looked up): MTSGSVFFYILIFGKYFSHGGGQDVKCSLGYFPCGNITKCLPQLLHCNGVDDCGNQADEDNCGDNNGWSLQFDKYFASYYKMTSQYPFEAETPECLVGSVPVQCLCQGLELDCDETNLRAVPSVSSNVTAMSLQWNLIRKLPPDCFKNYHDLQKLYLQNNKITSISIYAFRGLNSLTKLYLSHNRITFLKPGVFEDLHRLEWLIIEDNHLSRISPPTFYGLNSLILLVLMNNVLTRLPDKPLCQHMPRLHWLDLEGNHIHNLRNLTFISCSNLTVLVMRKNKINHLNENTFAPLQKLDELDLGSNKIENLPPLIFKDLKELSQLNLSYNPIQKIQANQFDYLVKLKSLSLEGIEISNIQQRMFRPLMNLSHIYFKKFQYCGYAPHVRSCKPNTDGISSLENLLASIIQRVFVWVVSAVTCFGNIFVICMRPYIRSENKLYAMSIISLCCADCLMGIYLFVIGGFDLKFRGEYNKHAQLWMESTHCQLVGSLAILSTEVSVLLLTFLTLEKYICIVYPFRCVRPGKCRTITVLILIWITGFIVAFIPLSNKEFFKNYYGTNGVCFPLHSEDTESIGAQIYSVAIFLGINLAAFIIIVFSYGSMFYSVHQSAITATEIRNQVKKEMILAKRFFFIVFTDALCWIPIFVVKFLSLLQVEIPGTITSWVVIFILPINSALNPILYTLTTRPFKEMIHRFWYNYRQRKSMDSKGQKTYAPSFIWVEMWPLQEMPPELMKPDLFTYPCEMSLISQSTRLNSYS
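HEK293T cells stably expressing RXFP1 were pretreated with the PDE4 inhibitor Ro 20174, exposed to compounds for 30 min at 37C, lysed, and cAMP was read by TR-FRET. Data normalized to buffer (basal) and 29 nM porcine relaxin (100%).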
RXFP1 antag: qHTS Assay for Antagonists of the Relaxin Receptor RXFP1; HEK293-RXFP1, relaxin-stimulated cAMP HTRF, 30 min; hits give low values; activity change, negative = inhibition, % at 57.5 µM; 350,000 tested, 0.59% active;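 active = activity change of -60% or lower, but not beyond a set lower limit; inconclusive = change between -60% and -40%, or beyond the set limit; inactive = change above -40%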; note: % is set by controls: 0 for no effect and ±100 for the full control effect
gsp antag: qHTS for Antagonists of gsp, the Etiologic Mutation Responsible for Fibrous Dysplasia/McCune-Albright Syndrome: qHTS; gsp-mutant cells, cAMP HTRF, 30 min; Potency, µM (doses to about 76.9 µM), inactives show top-dose activity change, negative = inhibition, actives largely listed as inhibitors; 340,000 tested, 0.4% active; calls by dose curve; cell line not stated here;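 note: intracellular cAMP measured with PDE inhibitor Ro 20-1724 present during compound exposure; potency is the fitted concentration of half-maximal effect; % is set by controls: 0 for no effect and ±100 for the full control effect; nearly all actives have a fitted effect of over 65% in size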
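Cells, 2000/well, grown 16–24 h in DMEM 10% FBS with 0.5 mg/ml G418, then compounds plus […] (300 uM addition stock), 30 min at 37C. cAMP read by HTRF (cAMP-d2 and anti-cAMP antibody-K in lysis buffer) after 30 min RT.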
Akt phos inh: HTS Assay for Inhibitors of Akt Phophorylation: Primary Screen; Neuro2A IGF-stimulated pAkt S473 HTRF, 20 min; hits give low values; activity change, % for hits at 50 µM; 360,000 tested, 0.32% active; AID 651550, 2012; in the data active = activity change below about -80%; inconclusive = mostly about -51% to -80%; note: % is set by controls: 0 for no effect and ±100 for the full control effect
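Single-point screen (50 µM final compound) in Neuro2A cells stimulated 20 min with 6 nM IGF at 37 deg C. After lysis, Ser473-phosphorylated Akt read by HTRF (ex 330 nm, em 615/665 nm) as the 665/615 ratio.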
gsp agonist: qHTS for Agonist of gsp, the Etiologic Mutation Responsible for Fibrous Dysplasia/McCune-Albright Syndrome: qHTS. gsp mutant cells, cAMP HTRF, 30 min. Potency, µM (titrated, usually from 76.9 µM), for the others: at the highest dose activation (cAMP increase), most hits filed as activators. 340,000 tested, 0.13% active. AID 624287, 2012; active = well fitted activation curve with a large enough effect; inconclusive = small, poorly fitted or top-dose-only effect, or another doubt; inactive = no such curve, though single readings can be large or run the other way; cell line not stated here;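 note: phosphodiesterase inhibitor Ro 20-1724 added with compounds to block cAMP breakdown; potency is the fitted concentration of half-maximal effect; nearly all actives have a fitted effect of over 60% in size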
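Cells stably selected in G418 were plated at 2000/well, grown 16-24 hr, then given compounds in DMSO with the PDE inhibitor […] (300 uM solution added) for 30 min at 37C; cAMP was read by HTRF.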
* hit, by the source's call; [ ] = remark or other dose. Compounds with a hit are over-represented: about 1.2% of the library has one in this group of screens.

For CCN(CCNc1ccc([N+](=O)[O-])c2cccnc12)S(=O)(=O)c1ccccc1 the results were RXFP1 ag 1%, RXFP1 antag -4, gsp antag -5%, Akt phos inh inactive and gsp agonist 14%.
C[C@]12CC[C@H]3[C@@H](CCC4=CC(=O)CC[C@@H]43)[C@@H]1CC[C@@H]2OC(=O)CCC1CCCCC1 was read as RXFP1 antag -11.
O=c1oc2ccccc2c(O)c1[C@H]1c2ccc(O)cc2Oc2c1c(=O)oc1ccccc21 was read as RXFP1 ag 18µM*, RXFP1 antag 0, gsp antag 5%, Akt phos inh inactive and gsp agonist 21%.
For O=C(c1ccc2c3c(cccc13)CC2)C1CCCN(Cc2ncc[nH]2)C1 (configuration not stated) the results were RXFP1 ag 2%, RXFP1 antag -12, Akt phos inh inactive and gsp agonist 7%[15.4 µM].
Screening COc1ccc(CC2(CCc3ccncc3)C(=O)NC(=O)NC2=O)c(OC)c1 returned RXFP1 ag -1%, RXFP1 antag 7, gsp antag -2%, Akt phos inh inactive and gsp agonist inconclusive.
Screening COc1ccc(C2=NCC(=O)N(CC(=O)NCc3ccco3)c3sc4c(c32)CCCC4)cc1 returned RXFP1 ag -1%, RXFP1 antag -9, gsp antag inconclusive, Akt phos inh inactive and gsp agonist 10%.
Screening Cc1[nH]n(-c2ccccc2)c(=O)c1C(c1ccc([N+](=O)[O-])cc1)c1c(C)[nH]n(-c2ccccc2)c1=O returned RXFP1 ag 0%, RXFP1 antag -11, gsp antag 25µM*, Akt phos inh inactive and gsp agonist inconclusive.
For CCc1cc2c(s1)N(CC(=O)OC)C(=O)CN=C2c1ccccc1OC the results were RXFP1 ag 0%, RXFP1 antag -3, gsp antag -6%, Akt phos inh inactive and gsp agonist 0%.
Screening COC(=O)C1=C(C(=O)OC)C2OC1c1cc3ccccc3cc12 returned RXFP1 antag -120*, gsp antag -4%, Akt phos inh inactive and gsp agonist inconclusive.
COc1cc(CC2(CCc3ccncc3)C(=O)NC(=O)NC2=O)cc(OC)c1OC was read as RXFP1 ag 0%, RXFP1 antag -79*, gsp antag 6%, Akt phos inh inactive and gsp agonist 4%.
`O=c1[nH]c(=S)n(Cc2ccc(F)cc2)c(O)c1C=NCc1ccc2c(c1)OCO2` gave RXFP1 ag 25µM*, RXFP1 antag 6, gsp antag 9%, Akt phos inh inactive and gsp agonist inconclusive.
COc1ccc(C(=O)C2CCCN(Cc3ccon3)C2)c(OC)c1 (configuration not stated) was read as RXFP1 ag 4%, RXFP1 antag 1, gsp antag 50µM*, Akt phos inh inactive and gsp agonist 4%.
Sc1ccccc1Cl was read as RXFP1 antag -6.
`CC(Cc1ccccc1)NCCn1cnc2c1c(=O)n(C)c(=O)n2C` (configuration not stated) gave RXFP1 antag 20.
Screening CCc1ccc(CN2CCN(Cc3ccc(SC)cc3)CC2)cc1 returned RXFP1 ag 0%, RXFP1 antag -62*, gsp antag 7%, Akt phos inh inactive and gsp agonist 3%[15.4 µM].
CC12CCC(=O)C=C1CCC1C2CCC2(C)C(O)CCC12 (configuration not stated) was read as RXFP1 ag 2%, RXFP1 antag 17, gsp antag -6%, Akt phos inh inactive and gsp agonist -33%.
`O=C(O)c1ccc(/C=C/c2nc3ccccc3c(=O)n2-c2ccc(Br)cc2)cc1` gave RXFP1 ag 0%, RXFP1 antag -4, gsp antag 14µM*, Akt phos inh inactive and gsp agonist -31%.
`COc1cccc(C(=O)CCN[C@@H](C)[C@H](O)c2ccccc2)c1` gave RXFP1 antag 20.
For Cc1ccc(N2C(=O)NC(=O)/C(=C/C=C/c3ccco3)C2=O)cc1 the results were RXFP1 ag 1%, RXFP1 antag -62*, gsp antag -9%, Akt phos inh inactive and gsp agonist 14%.
